Compound activity as filed in PubChem.
bovine MsrA act: bovine methionine sulfoxide reductase A activation | actives 0.3% (n = 360,000) | activation, % at 10.6 µM | AID 602163 | purified bovine MsrA, absorbance read-out; in the data active means activation above about 7.5%;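 further: 0% = vehicle and 100% = reference activator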
MsrA inhibitor: inhibits bovine methionine sulfoxide reductase A; actives 0.75% (n = 360,000); purified bovine MsrA, absorbance read-out; inhibition, % at 15.5 µM; AID 651718; in the data active means inhibition above about 4.5%;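 further: 0% = vehicle wells with enzyme and 100% = reference inhibitor wells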
GC-A act: GC-A (human) enzyme activation; P16066; HEK293 GC-A cells, cGMP TR-FRET, EC30 ANP; 0% at EC30 ANP, 100% saturating ANP; activation, % at 10 µM; actives 0.14% (n = 370,000); AID 1671463; in the data active means activation above about 40%
HTR2A ag: activates the mouse 5-HT2A serotonin receptor. CHO-K1 mHTR2A beta-arrestin complementation, luminescence; percent of 30 µM serotonin response. AID 624169. actives 0.66% (n = 360,000). activation, % at 7.6 µM;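 active means activation above a run cutoff, the mean activation of all tested compounds plus 3 SD, cut at about 14% in these data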;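 further: 0% = plate median of compound wells and 100% = 30 µM serotonin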
Target sequence (P35363 whole entry, looked up): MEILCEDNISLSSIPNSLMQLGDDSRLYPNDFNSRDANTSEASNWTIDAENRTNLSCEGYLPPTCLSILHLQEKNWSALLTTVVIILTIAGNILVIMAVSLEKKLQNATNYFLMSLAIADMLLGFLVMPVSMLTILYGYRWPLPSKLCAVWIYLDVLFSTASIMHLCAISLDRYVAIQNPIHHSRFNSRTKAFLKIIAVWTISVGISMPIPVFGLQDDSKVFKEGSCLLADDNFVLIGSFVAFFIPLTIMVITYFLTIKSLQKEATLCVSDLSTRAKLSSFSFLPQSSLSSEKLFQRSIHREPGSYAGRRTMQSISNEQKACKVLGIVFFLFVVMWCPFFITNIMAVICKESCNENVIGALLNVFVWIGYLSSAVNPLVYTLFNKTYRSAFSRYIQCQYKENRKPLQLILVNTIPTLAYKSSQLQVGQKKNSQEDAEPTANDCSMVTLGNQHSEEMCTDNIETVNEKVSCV
GC-B act: GC-B (human) receptor activation | P20594 | HEK293-GC-B cells, CNP EC30, cGMP TR-FRET; 0% at EC30 CNP, 100% saturating CNP | activation, % at 10 µM | actives 0.11% (n = 370,000) | AID 1920062;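 active means activation at 10 µM reaching about 35% in either raw or pattern-adjusted values, limit read from the data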
MsrA activ conf: confirmation of bovine methionine sulfoxide reductase A activators | purified bovine MsrA, absorbance read-out | activation, % at 10.6 µM | shares compounds with bovine MsrA act | actives 12% (n = 1,000); in the data active means activation above about 4%;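 further: enzyme coupled to thioredoxin and thioredoxin reductase with NADPH; 0% = vehicle wells and 100% = reference activator wells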
An asterisk follows results filed as active; . = not tested or not shown. Only some compounds are listed: those with a hit (about 1.8% of all), similar ones and a draw of the others.

SMILES | bovine MsrA act | MsrA inhibitor | GC-A act | HTR2A ag | GC-B act | others
O=C(Nc1ccc(C(O)(C(F)(F)F)C(F)(F)F)cc1)c1ccccc1C(F)(F)F | . | . | 2 | . | -6
O=c1[nH]ncc(N/N=C\c2cccnc2)c1Cl | -3 | 2 | -1 | -3 | -3
CN1CCCC(n2nc(Cc3ccc(Cl)cc3)c3ccccc3c2=O)CC1 (stereo not given) | -9 | 1 | -15 | 0 | 118*
O=C(c1ccc([N+](=O)[O-])o1)N1CCc2ccccc21 | 10* | 3 | -5 | 4 | 3 | MsrA activ conf=2
O=C(NCc1ccccc1Cl)[C@H]1CCCN1C(=O)[C@H]1CCCN1C(=O)c1cccs1 | 9.2* | -1 | 1 | 2 | 2 | MsrA activ conf=-3
C=CCn1c(N)c(C(=O)NCc2cccnc2)sc1=S | 8.8* | 4 | 5 | -1 | 5 | MsrA activ conf=0
O=S1(=O)C=CCN1Cc1cn(Cc2ccc(F)cc2)nn1 | . | . | -1 | . | -2
CC(=O)Nc1ccc2c(c1)C(N1CC3CCC(CC3)C1)c1ccccc1-2 (stereo not given) | -2 | 0 | -6 | -1 | -3
O=C(NNC(=O)c1cc2ccccc2o1)c1ccc(F)cc1 | -3 | 0 | -4 | 3 | 0
Cc1ccc(Oc2ccc(NC(=O)c3ccco3)cc2)cc1 | -13 | 0 | 4 | -4 | -4
N#CCOC(=O)c1cc(S(=O)(=O)N2CCCCC2)ccc1N1CCOCC1 | 12* | 0 | 2 | 1 | 3 | MsrA activ conf=-3
CS(=O)(=O)c1cc([N+](=O)[O-])c(Sc2nc3ccccc3[nH]2)c([N+](=O)[O-])c1 | 8.0* | -1 | -3 | -2 | -5 | MsrA activ conf=10*
CCCCCCCC[n+]1cccc(C(=O)N(CC)CC)c1 | 18* | 0 | 2 | 3 | 3 | MsrA activ conf=-2
O=C(CN1CCOCC1)Nc1ccc([N+](=O)[O-])cc1Br | -2 | 1 | -2 | 10 | -4
CN1C(=O)c2cccc(NC(=O)C3CCCCC3)c2C1=O | -3 | 0 | 1 | -2 | 55*
CCN(CC)CCCNC(=O)c1csc(Nc2cccc3ccccc23)n1 | 8.1* | -1 | -10 | -3 | -7 | MsrA activ conf=-2
CC(/C=N/NC(=O)CSc1nnc(SCc2ccc(C)cc2)s1)=C\c1ccco1 | . | . | -3 | . | -10
COC(=O)c1[nH]c2c(c1C)C(=O)CC(c1cc(OC)ccc1OC)C2 (stereo not given) | 9.9* | -1 | -5 | -4 | -2 | MsrA activ conf=0
C=CCN1C(=O)[C@H](CC(=O)NCc2cccc(C(F)(F)F)c2)[C@@]2(C(=O)OCC)CCCC=C12 | . | . | 1 | . | 2
COc1ccc(C(C)=O)cc1CN1C(=O)C(C)N(c2ccc(C)cc2)C1=O (stereo not given) | 9.0* | 1 | 19 | -2 | 22 | MsrA activ conf=-3
CC1=C(C#N)C(c2ccc(O)cc2)C2=C(CC(C)(C)CC2=O)N1 (stereo not given) | 10* | 0 | -3 | -3 | -1 | MsrA activ conf=-1
CCCCN(C(=O)c1cc(Cl)nc2ccccc12)c1c(N)n(CCC)c(=O)[nH]c1=O | -9 | 1 | 0 | 3 | 5
COc1ccc(S[C@]2(C(=O)N3CCCC3)CC(=O)N(P(=O)(OC)OC)[C@@H]2c2ccc(OC)cc2)cc1 | . | . | -1 | . | -1
CN1CCN(S(=O)(=O)c2cccc(C(=O)N(Cc3nnc(-c4ccccc4Cl)o3)C3CC3)c2)CC1 | 7.8* | 0 | 1 | 2 | 0 | MsrA activ conf=0
COC(=O)c1ccccc1NC(=O)CC(=O)Nc1ccccc1C(=O)OC | 1 | 1 | -6 | -5 | 3
SMILES | bovine MsrA act | MsrA inhibitor | GC-A act | HTR2A ag | GC-B act | others
C#CCNC(=O)c1cnn(-c2ccccc2)c1N | . | . | 1 | . | 6
CN(C)C(CNC(=S)Nc1ccccc1)c1cccnc1 (stereo not given) | -5 | 1 | 6 | -3 | 4
COc1cc(Cl)c(CNC[C@H]2O[C@@H](n3ccc(=O)[nH]c3=O)[C@H](O)[C@@H]2O)c(Cl)c1O | 10* | 0 | 0 | 1 | -6 | MsrA activ conf=-1
Cc1nn(C)c(Sc2ccccc2N)c1[N+](=O)[O-] | 8.0* | 0 | 3 | 11 | 6 | MsrA activ conf=0
COc1cccc(NC(=O)n2ccc3ccc(-c4ccc5cc[nH]c5c4)cc32)c1 | . | . | -9 | . | -9
CCNc1nc(NCC)nc(N/N=C/c2ccc(OC)cc2)n1 | -5 | 1 | 2 | -2 | 4
Cc1cc(NC(=O)C(C)C)ncc1NC(=O)Cc1ccccc1 | 9.6* | 0 | 2 | 4 | 4 | MsrA activ conf=-3
C=CCn1c(COc2ccc(Cl)cc2)nnc1SCC(=O)NCC(=O)OCC | 8.2* | 1 | 2 | -2 | -1 | MsrA activ conf=0
COC(=O)c1cccc(-n2c(C)cc(/C=C3\SC(=O)NC3=O)c2C)c1 | -2 | 3 | -3 | 4 | -6
C/C=C(/C)C(=O)OC1CC(C)(C)C[C@H]2C3=CC[C@@H]4[C@@]5(C)CCC(O[C@@H]6O[C@@H](C(=O)O)[C@@H](O)C(O[C@@H]7OC[C@H](O)[C@@H](O)[C@@H]7O[C@@H]7OC(CO)C(O)[C@@H](O)[C@@H]7O)C6O[C@@H]6OC(CO)C(O)C(O)C6O)[C@@](C)(CO)[C@@H]5CC[C@]4(C)[C@]3(C)CC(O)[C@@]12CO (stereo not given in full) | -2 | . | . | 0 | .
COc1ccccc1CC(=O)NCC1CCCO1 (stereo not given) | 8.4* | 0 | 0 | -1 | 3 | MsrA activ conf=0
Cc1ccc(S(=O)(=O)N2CCN(C(=O)COC(=O)c3ccccc3Cl)CC2)c(C)c1 | -4 | 0 | -6 | 17* | 0
CCOC(=O)C1(N(CC)CC)Sc2cc(C)ccc2NC1=O (stereo not given) | 1 | 1 | -1 | 1 | -1
COc1ccc(-c2cc(-c3ccccc3)nc(N3CCCC3)n2)cc1OC | 8.0* | 0 | -4 | -1 | -1 | MsrA activ conf=-1
CCCCCc1ccc(NC(=O)OCCN2C(=O)CCC23CCC(c2ccccc2)CC3)cc1 (stereo not given) | . | . | -2 | . | 6
Cc1c(NC(=O)Nc2ccc(Cl)cc2)c(=O)n(-c2ccccc2)n1C | -1 | 0 | 2 | 4 | 2
CCC(=O)NCCc1c[nH]c2ccccc12 | -5 | 1 | 2 | 3 | -1
O=C(NCc1c(F)cccc1F)C1CCC(CNS(=O)(=O)c2cccc3cccnc23)CC1 (stereo not given) | . | . | 3 | . | -4
COc1ccc(-c2cc(=O)oc(-c3cccc(C)c3)n2)cc1 | 12* | 0 | -6 | 5 | -11 | MsrA activ conf=-3
